# From PubChem BioAssay
# An excerpt weighted towards active compounds, which were near 2.6% of everything screened.
# PABP1 MLLE inh: blocks PAM2 peptide binding to the PABP1 MLLE domain | P11940 | GST-MLLE / FITC-PAM2 fluorescence polarization | inhibition, % at 20 µM | hit rate 0.36% among 360,000; in the data active = inhibition above about 35%, passing the limit was not always enough
# Target sequence (P11940 whole entry, looked up, the tested form may be a part): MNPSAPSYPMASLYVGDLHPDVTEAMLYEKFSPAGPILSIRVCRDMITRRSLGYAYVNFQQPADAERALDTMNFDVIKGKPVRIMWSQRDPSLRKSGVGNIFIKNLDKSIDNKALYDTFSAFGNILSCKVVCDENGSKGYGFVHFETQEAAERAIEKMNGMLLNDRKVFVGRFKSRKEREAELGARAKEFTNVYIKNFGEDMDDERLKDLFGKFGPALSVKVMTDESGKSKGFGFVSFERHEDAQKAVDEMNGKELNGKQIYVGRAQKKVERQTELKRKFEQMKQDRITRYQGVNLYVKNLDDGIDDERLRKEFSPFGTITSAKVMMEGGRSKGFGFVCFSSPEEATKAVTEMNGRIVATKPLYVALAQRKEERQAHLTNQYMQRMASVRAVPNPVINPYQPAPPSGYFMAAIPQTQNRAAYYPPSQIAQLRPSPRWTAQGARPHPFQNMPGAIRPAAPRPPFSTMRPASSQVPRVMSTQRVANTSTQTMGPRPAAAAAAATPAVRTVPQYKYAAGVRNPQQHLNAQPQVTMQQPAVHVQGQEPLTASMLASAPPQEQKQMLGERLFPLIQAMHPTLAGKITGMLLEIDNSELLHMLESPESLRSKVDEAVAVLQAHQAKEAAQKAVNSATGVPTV
# eIF4H inh: inhibitors of RNA binding by human eIF4H; Q15056; eIF4H fluorescence polarization binding assay; inhibition, % at 35 µM; hit rate 0.94% among 290,000; AID 2012;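 note: calls also rest on retests at 20 µM and on dose response follow-up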
# PABP FP inh: blocks human PABP binding to poly(A) RNA; P11940; fluorescence polarization; inhibition, % at 35 µM; hit rate 1% among 290,000;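 note: calls also rest on retests at 20 µM and on dose response follow-up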
# CRFBP-R2 block: antagonists of CRF-binding protein/CRF-R2 receptor complex; HEK293 CRF-R2/CRF-BP, CRF-induced calcium fluorescence; inhibition, % at 11.8 µM; hit rate 0.59% among 350,000;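 active = inhibition of the ligand-induced calcium signal above about 50% at the single tested concentration, limit read from the data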
# PHOSPHO1 inh: PHOSPHO1 (human) inhibition | Q8TCT1 | recombinant PHOSPHO1, absorbance phosphatase assay | inhibition, % at 13.3 µM | hit rate 1.1% among 290,000; in the data active = inhibition above about 60%
# Hits are given with their value; 0 = inactive; ? = inconclusive; - = no result given; + = active, no number. Unless noted, the rule behind the calls is not given here.
SMILES,PABP1 MLLE inh,eIF4H inh,PABP FP inh,CRFBP-R2 block,PHOSPHO1 inh
Cc1nc(NC(=O)c2ccccc2)sc1Cc1ccc2c(c1)OCO2,0,0,0,0,0
O=C(Nc1nc2c(F)cc(F)cc2s1)c1ccc([N+](=O)[O-])o1,0,0,0,80,0
N#C/C(=N/Nc1ccc(OC(F)(F)F)cc1)C(N)=S,41,0,0,0,0
Nc1ccc(Oc2cccc(Oc3ccc(N)cc3)c2)cc1,0,0,0,0,0
O=C(COC(=O)c1ccccc1)NCC1CCCO1 (centres undefined),0,0,0,0,0
COC(=O)C1C(=O)NC(SC)=C(C#N)C1c1ccccc1 (centres undefined),0,0,0,0,0
CCCNC(=O)C1(C)CCN(C(=O)c2ccc(C)c(F)c2)C1 (centres undefined),0,-,-,-,-
CCn1c(CSc2nc3ccccc3s2)nnc1SCC(=O)c1ccc(Cl)cc1,0,0,0,0,73
C[C@H]1CN([C@@H](C)CO)C(=O)c2cc(Br)cnc2O[C@H]1CN(C)C(=O)Cc1ccccn1,0,-,-,0,-
CC(=O)C12OC(C)(C)OC1CC1C3CCC4=CC(=O)C=CC4(C)C3(F)C(O)CC12C (centres undefined),0,-,-,0,-
O=C(c1ccc(Cl)cc1)c1oc2ccccc2c1CS(=O)c1ccccc1 (centres undefined),0,0,0,0,98
O=C(CCl)Nc1ccc(N=Nc2ccccc2)cc1,0,+,0,0,0
O=C(Nn1c(O)c(C=C2N=c3ccccc3=N2)sc1=S)c1cccc(Cl)c1,0,0,38.3,0,86.0
OC(c1ccccc1)C(Nc1ccccn1)c1ccccc1 (centres undefined),0,-,-,0,-
CC(C)NC(=O)c1cccc2c(-c3ccc(F)c(F)c3)coc12,0,-,-,-,-
CCOC(=O)Nc1ccc2c(CNC(C)c3ccccc3OC)cc(=O)oc2c1 (centres undefined),0,0,0,0,0
COc1ccc(C(=O)NC(=S)Nc2cccc(NC(=O)c3ccco3)c2)cc1[N+](=O)[O-],42,0,0,0,0
CCn1c(COc2c(C)cccc2C)nnc1SCC(=O)N1CCN(c2ccccc2)CC1,0,0,0,0,0
COC(=O)CSC1=C(C#N)C(c2ccc(Cl)cc2)C(C(=O)OC)C(=O)N1 (centres undefined),0,0,0,58,0
CC1(C)OC(=O)N(Cc2ccco2)C1(C)O (centres undefined),0,?,66,0,0
Cc1cc2ccccn2c1C(=O)c1ccc(Cl)cc1,0,0,0,0,64
O=C(OCCOc1ccccc1)c1cc(S(=O)(=O)N2CCOCC2)c(Cl)cc1Cl,0,-,-,0,-
CCCCNC(=O)C1(C)CCN1C(=O)c1ccc2c(c1)CCO2 (centres undefined),0,-,-,-,-
O=C1/C(=C\c2ccc(O)c(O)c2)C(c2ccccc2)=NN1c1ccccc1,0,0,41,0,0
CCc1ccc(C(C#N)=CC=Cc2ccccc2)cc1,0,-,-,0,-
SMILES,PABP1 MLLE inh,eIF4H inh,PABP FP inh,CRFBP-R2 block,PHOSPHO1 inh
CCOc1ccc(-c2ccc(SCC(=O)Nc3nnc(CC)s3)nn2)cc1,0,0,0,0,0
O=C(CCn1c(=S)oc2ccccc21)Nc1ccc(F)cc1,0,8.9,54,0,0
O=C1c2ccccc2CC1Sc1nnc(-c2ccncc2)o1 (centres undefined),0,4.2,72,0,0
O=C(/N=C1\NC(=O)C(F)(C(F)(F)F)S1)NC1CCCCC1 (centres undefined),0,122,0,0,0
O=C1C=CC(=NN=C(c2ccccc2)c2ccccc2)C=C1,0,-,-,-,-
O=C(Nc1ccc(Cl)cc1)c1ccc2sc([C@@H]3O[C@H](CO)[C@@H](O)[C@H]3O)nc2c1,0,-,-,-,-
COc1ccc(-c2ccc(SCC(=O)Nc3nnc(C)s3)nn2)cc1,0,55,14,0,0
CC(CC(=O)Nc1nnc(C(C)(C)C)s1)c1ccccc1 (centres undefined),48,0,0,0,0
CC(=O)N1CCOc2cc(S(=O)(=O)N3CCN(c4ccccc4)CC3)c(Cl)cc21,0,0,0,54,0
Cc1ccc(-c2nc(S(=O)(=O)c3ccc(C)cc3)c(SCC(N)=O)o2)cc1,0,0,0,0,0
N#C/C(=N\Nc1ccc(Cl)cc1)C(=O)c1ccccc1,0,0,0,83.3,0
COc1ccc(N(CC(=O)NCc2ccco2)S(=O)(=O)c2ccc(C)cc2)cc1OC,0,0,0,0,0
COc1ccc(C(=O)NC(=S)NNC(=O)Cc2cccs2)cc1,0,0,0,0,100
CCn1c(COc2cc(C)cc(C)c2)nnc1SCC(=O)N1CCN(c2ccccc2)CC1,0,0,0,0,72.9
O=C(O)c1c(Cl)cccc1Nc1ccccc1,0,-,-,0,-
COc1ccccc1/C=C/C(=O)NCC(=O)n1nc(C)cc1C,0,0,0,0,0
CCCc1c(C)nn(C(=O)/C(C#N)=N/Nc2ccccc2[N+](=O)[O-])c1C,0,0,0,0,0
Cc1cccc(C)c1OCC(O)Cn1nnc2ccccc21 (centres undefined),0,0,0,65,0
Cc1ccc(C)n1-c1nccc(-c2cccs2)n1,0,91,32,0,0
COc1ncnc2c1ncn2CCCN1CCN(C(=O)C2CC2)CC1,0,-,-,0,-
Cc1ccccc1Nc1nc(N)nc(COC(=O)c2cccc(S(=O)(=O)N(C)c3ccccc3)c2)n1,0,0,0,51,0
COCCNC(=O)C1CCCN(C(=O)c2ccc3sccc3c2)CC1 (centres undefined),0,-,-,-,-
O=C(c1cccs1)N1C[C@@H](n2cc(C3CC3)nn2)[C@H](O)C[C@@H]1c1ccc(Cl)cc1,0,-,-,0,-
O=C(COC(=O)c1cc(S(=O)(=O)N2CCc3ccccc3C2)ccc1Cl)NCc1ccco1,0,0,0,0,0
O=C(c1nc2ccccn2c1CNCCCn1ncc2ccccc21)N1CCOCC1,0,0,0,0,0
SMILES,PABP1 MLLE inh,eIF4H inh,PABP FP inh,CRFBP-R2 block,PHOSPHO1 inh
CCn1cc(/C=C(\NC(=O)c2ccccc2F)C(=O)NCCN2CCOCC2)c2ccccc21,0,0,0,0,65
Cc1[nH][nH]c(=O)c1C(c1ccc(-c2ccc(Cl)cc2Cl)o1)c1c(C)[nH][nH]c1=O,-,0,0,-,64
Cc1ccc(CSc2nnc(-c3ccccc3N)c(=O)[nH]2)cc1,0,0,0,0,102.0
CC(=O)N1c2ccc(S(=O)(=O)N(C)CC(=O)NC3CCCC3)cc2CC1C (centres undefined),0,0,0,62.8,0
CCCNC(=O)C1(C)CCCN(C(=O)COc2ccc(Cl)cc2Cl)C1 (centres undefined),0,-,-,-,-
COc1cc2ccccc2ccc1=NO,0,-,-,0,-
COc1ccc(-c2onc3ccc(Cl)cc23)cc1,0,51,68,0,0
O=C(CNCc1cccs1)NC12CC3CC(CC(C3)C1)C2,0,0,0,0,0
Fc1ccc(CSc2ccc3nnc(-c4cccs4)n3n2)cc1,0,0,0,0,0
Cc1ccc(C)n1-c1nccc(-c2ccco2)n1,0,54,8.2,0,0
COc1cc(C=Nc2ccccc2C(=O)Nc2ccccc2)cc(OC)c1OC,0,3.3,110,0,0
